Screening results deposited in PubChem BioAssay by National Center for Advancing Translational Sciences (NCATS).
This is a sample that favours compounds with a hit; in the whole collection about 7% have one here.
IL-1B inflam inh = inhibitors of inflammasome signaling (IL-1 beta secretion); THP-1 LPS/ATP IL-1B secretion, AlphaLISA, 16 h; stronger effect = lower value; activity change, % at 57.5 µM; 4.7% of 360,000 active; in the data active = activity change below about -50%; inconclusive = mostly about -30% to -49%
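THP-1 cells pretreated 1 hr with compounds (up to 57.5 uM final), then stimulated with LPS (250 ng/mL final) plus ATP (1.25 mM final); secreted IL-1B measured by AlphaLISA after 16 hr, decreased signal indicating inhibition.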
Integrin act MD = activators of alpha7 integrin expression for muscular dystrophy | Potency, µM (top dose mostly 38.3 µM), usual class: activators | alpha7betagal myoblasts, beta-gal FDG fluorescence, 48 h | 0.064% of 350,000 active; also: nearly all actives have a fitted effect of over 60% in size
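Alpha7betagal+/- myoblasts (passage 13) were plated 16-24 hr, then exposed to compounds (1:260 dilution of DMSO stock) for 48 hours at 37C. After MPER lysis, β-galactosidase reporter activity was read as FDG fluorescence (ex 480/em 540) after 30 minutes.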
ATXN2 expr inh = ATXN2 expression inhibition. HEK-293 ATXN2-luciferase reporter, luminescence, 24 h. Potency, µM (titrated, usually from 57 µM), most hits filed as inhibitors. 0.72% of 360,000 active. AID 1745845; also: nearly all actives have a fitted effect of over 55% in size
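qHTS (up to 57 uM final) was run with 24 h compound exposure of reporter cells at 37 °C. Each well was multiplexed: SteadyGlo luminescence measured ATXN2-luciferase expression after a fluorogenic Gly-Phe-AFC viability readout (25 uM final).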
S2 tox = reduces viability in counter-screen for ATXN expression inhibitors; S2 cells (HEK-293 line with an ATXN2-luciferase reporter) viability, CellTiter-Fluor protease fluorescence, 24 h; Potency, µM (top dose mostly 56.7 µM), hits mostly cytotoxic; 0.49% of 400,000 active; AID 651635; also: nearly all actives have a fitted effect of over 40% in size
D3 antag = D3 dopamine receptor (human) antagonism; P35462; max response, negative = inhibition, %; 2.5% of 360,000 active; AID 652054; D3R cells, DiscoveRx beta-arrestin luminescence, antagonist mode; stronger effect = lower value; in the data active = max response below about -50%; inconclusive = no clear call, values can overlap the other calls
Target sequence (P35462 whole entry, looked up): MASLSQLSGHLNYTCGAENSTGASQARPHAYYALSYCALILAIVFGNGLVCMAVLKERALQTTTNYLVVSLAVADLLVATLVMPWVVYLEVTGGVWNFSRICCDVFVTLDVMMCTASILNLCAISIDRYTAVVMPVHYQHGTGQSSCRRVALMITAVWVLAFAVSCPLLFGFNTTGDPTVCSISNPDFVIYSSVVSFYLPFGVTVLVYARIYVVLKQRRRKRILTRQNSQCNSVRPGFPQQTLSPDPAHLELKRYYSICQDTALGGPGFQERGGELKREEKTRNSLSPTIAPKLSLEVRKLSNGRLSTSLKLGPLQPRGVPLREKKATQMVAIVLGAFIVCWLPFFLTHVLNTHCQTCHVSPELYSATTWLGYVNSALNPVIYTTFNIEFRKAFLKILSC
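Cells expressing the human receptor were seeded at 1500 cells/well, incubated overnight at 37 degrees C in 5% CO2, then exposed to library compounds with dopamine controls for 90 minutes at 37 degrees C before luminescent detection.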
D3 ag = agonists of human D3 dopamine receptor. AID 652048. max activation, %. 0.58% of 410,000 active. D3R DiscoveRx beta-arrestin cells, luminescence, 90 min. P35462; in the data active = max activation above about 30%
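Cells at 1500/well, incubated overnight, then treated with pinned compounds (dopamine as control) for 90 min at 37 degrees C. DiscoveRx reagent added for 30 - 60 minutes at room temperature; luminescence read.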
Of the large screens only hits and unclear results are named; the others gave an inactive call; ! = not confirmed by another sample. Unless noted, calls follow the shape of the dose curve; as a rule, active = well fitted curve in the direction sought with a large enough effect; inconclusive = small, poorly fitted or top-dose-only effect, or another doubt; inactive = no such curve, though single readings can be large; an effect the other way counts as inactive or inconclusive.

CCOC(=O)C(Sc1nnc(-c2ccncc2)o1)C(C)=O (centres undefined)	none
CC(C)CC1Nc2ncnc(N3CCN(c4ccccn4)CC3)c2N(Cc2ccc(Br)cc2)C1=O (centres undefined)	IL-1B inflam inh inconclusive, D3 antag -99.1!
COC(=O)c1c(NC(=O)c2ccccc2OC)sc(C(=O)N2CCOCC2)c1C	IL-1B inflam inh -60
COc1ccc(NC(=O)C2=C(C)C(=O)OC23CCN(C(C)C)CC3)cc1Cl	none (no result: IL-1B inflam inh, Integrin act MD, D3 antag)
COc1ccc(NC(=O)c2ncn[nH]2)cc1	none
CCN(CC)c1ccc(NC(=O)Nc2ccccc2)cc1	IL-1B inflam inh inconclusive, Integrin act MD inconclusive
CC1CCN(S(=O)(=O)c2cccc(C(=O)Oc3ccc([N+](=O)[O-])cc3)c2)CC1	none
O=C1C(Cl)=C(NCCN2CCOCC2)C(=O)c2ccccc21	IL-1B inflam inh -96, S2 tox inconclusive
CC1CCC2(CC1)NC(=O)N(CC(=O)NCCc1ccccc1)C2=O (centres undefined)	none
COc1ccc(CNC(=O)Cn2c(=O)nc(-c3ccccc3)c3ccccc32)cc1OC	D3 ag 33 (no result: IL-1B inflam inh, Integrin act MD, ATXN2 expr inh, S2 tox, D3 antag)
OC1CCCN(Cc2ccc3ccc4cccc5ccc2c3c45)C1 (centres undefined)	IL-1B inflam inh -69, ATXN2 expr inh inconclusive, S2 tox inconclusive, D3 antag inconclusive
Cc1ccc(S(=O)(=O)/N=C2\C=C(Nc3ccc(O)cc3)C(=O)c3ccccc32)cc1	IL-1B inflam inh -97, ATXN2 expr inh 6.3µM, S2 tox 4µM, D3 antag -94
Cc1ccc(S(=O)(=O)Nc2ccccc2-c2ccccc2NS(=O)(=O)c2ccc(C)cc2)cc1	none
COc1cccc(-c2n[nH]nc2C2=CC(=O)C[C@H](c3ccc(F)cc3)C2)c1	IL-1B inflam inh inconclusive
Cc1ccc(C(=O)N2[C@@H]3CN(C)C(=O)[C@@]2(C)[C@H]2C(=O)N(Cc4ccccc4)C(=O)[C@@H]32)cc1	D3 ag 32
Cn1c(SC2=CS(=O)(=O)c3ccccc32)nc2ccccc21	IL-1B inflam inh -119.0, ATXN2 expr inh inconclusive (no result: S2 tox)
Cn1c(-c2ccc(Cl)cc2)cnc1N	none (no result: ATXN2 expr inh, S2 tox)
CC(=O)NC(c1cc(Cl)c2cccnc2c1O)C(C)C (centres undefined)	ATXN2 expr inh 5.6µM, S2 tox 5µM (no result: IL-1B inflam inh, Integrin act MD, D3 antag, D3 ag)
CCN(CC)CCN(C(=O)c1ccc(S(=O)(=O)N2CCCC2)cc1)c1nc2cc(C)cc(C)c2s1	IL-1B inflam inh inconclusive, Integrin act MD inconclusive, D3 antag inconclusive
COc1cc(O)cc(O)c1C(=O)/C=C/c1ccccc1	IL-1B inflam inh -106.1, ATXN2 expr inh inconclusive, S2 tox inconclusive
CC(Oc1cc2oc(=O)c3c(c2cc1Cl)CCC3)C(=O)NC1CC(C)(C)NC(C)(C)C1 (centres undefined)	none
Cc1cccc(NC2SC(=O)N(c3ccccc3)C2=O)c1 (centres undefined)	none
COc1ccc2c(OC)cc(=O)n(C)c2c1	none
CCc1cc(=O)oc2cc(C)cc(OC(C)C(=O)NC3CCN(Cc4ccccc4)CC3)c12 (centres undefined)	IL-1B inflam inh -62.8
Oc1ccccc1C=NNC(=S)Nc1ccc(F)cc1	IL-1B inflam inh -95.0, ATXN2 expr inh inconclusive
COc1cc(C(=O)COC(=O)c2ccc3c(c2)OCCO3)cc(OC)c1OC	D3 antag inconclusive (no result: ATXN2 expr inh)
CC(C)c1ccc(/C=C/c2[nH]c(=O)[nH]c(=O)c2[N+](=O)[O-])cc1	IL-1B inflam inh -82 (no result: ATXN2 expr inh)
O=C(NC(c1ccccc1)c1ccsc1)C1CCN(Cc2ccc(Cl)c(Cl)c2)CC1 (centres undefined)	IL-1B inflam inh inconclusive, D3 antag -61 (no result: Integrin act MD)
COc1cccc(-c2nc(NCc3cccnc3)c3ccccc3n2)c1O	none
CC(C)NC(=S)N/N=C/c1ccccc1[N+](=O)[O-]	none
Oc1ccc(Cl)cc1CNC1CCCCC1	IL-1B inflam inh inconclusive
CCN(CC)c1ccc(N=C2C=CC(=O)C=C2NC(C)=O)cc1	IL-1B inflam inh -72.0
O=C(Nc1ccc(Cc2ccncc2)cc1)c1cccs1	IL-1B inflam inh -75, D3 ag 31
CCCC(=O)Nc1c(C(=O)OCC)[nH]c2ccccc12	IL-1B inflam inh -54, ATXN2 expr inh inconclusive
Clc1ccc(CN2CC[C@H]3C=CCc4cccc(c43)C2)cc1	D3 antag -84.3
COc1ccc(OC)c(Nc2nc(N)nc(CCl)n2)c1	IL-1B inflam inh -102, S2 tox inconclusive
CCc1ccc2nc(N(CCCN(C)C)C(=O)c3ccc(S(=O)(=O)N(C)C4CCCCC4)cc3)sc2c1	IL-1B inflam inh -61, S2 tox inconclusive
C=CCc1c(C)nc2c(-c3ccccc3)cnn2c1N1CCOCC1	none
CCOC(=O)C1(Cc2ccc(OC)cc2)CCN(S(C)(=O)=O)CC1	none
CCOC(=O)C1CCCN(c2ncnc3c2cnn3-c2cccc(C)c2)C1 (centres undefined)	S2 tox inconclusive
COC(=O)Cc1cc(=O)n2[nH]c(C)cc2n1	D3 antag -52
CN(C)c1nc(N/N=C/c2ccccc2O)nc(Nc2ccc(F)cc2)n1	ATXN2 expr inh inconclusive, D3 antag -84.8
Cc1cc(=O)c(C(=O)O)cn1Nc1ccc(Cl)cc1	S2 tox inconclusive, D3 antag -53
O=C(CCl)NCCCCCCCCCNC(=O)CCl	IL-1B inflam inh -89.9, S2 tox 10µM
CCCO/N=C1/C(=O)N(c2ccccc2)c2ccccc21	IL-1B inflam inh inconclusive
CCC(C)NC(=O)Cn1c(=O)n(CCCC(=O)NCc2ccc(C)cc2)c(=O)c2ccccc21 (centres undefined)	none (no result: IL-1B inflam inh, Integrin act MD, D3 antag)
C[C@H](CO)N1C[C@H](C)[C@@H](CN(C)S(=O)(=O)c2cn(C)cn2)Oc2ccc(NC(=O)Nc3ccccc3)cc2C1=O	none
COc1ccc(CNC(=O)Cn2cnc3c(SC)nc(N)nc32)cc1	none
CN(C)c1cc2c(c(N(C)C)c1)C(=O)c1ccccc1C2=O	IL-1B inflam inh -50, S2 tox inconclusive
Cn1cc(-c2nc3ccccc3[nH]2)c2ccccc21	none
